Source: PubChem BioAssay (Broad Institute)
PAX8 inh HTS – PAX8 transcriptional activity inhibition. inhibition, % at 12.6 µM. RMG-I TPO-luciferase reporter, SteadyGlo, 24 h. AID 652154. 360,000 compounds, 1.2% hits;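 active = mean replicate inhibition at least 60% with every replicate also reaching 60%; inconclusive = only one of the two criteria is met; inactive = mean below 60% and not all replicates reaching 60%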;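 note: luciferase light reporting Pax8 driven TPO promoter activity; plate controls were median of neutral control wells for no effect and mitoxantrone controls for full effect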
LGR2 inh – Drosophila LGR2 receptor signaling inhibition; HEK293 LGR2, CRE-luciferase, bursicon-stimulated, 4 h; inhibition, % at 9.99 µM; 380,000 compounds, 0.35% hits; AID 720647;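 active = drop in luminescence signal, shown as inhibition above about 50% in the replicate tests, limit read from the data, passing the limit was not always enough; inconclusive = probably only some replicates passing the limit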;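 note: agonist challenge used bursicon conditioned medium at about half maximal strength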
EWS-Fli block – inhibitors of EWS/Fli oncoprotein transcriptional activity; A673 NR0B1-luciferase reporter, viability-normalised; AID 651661; 350,000 compounds, 0.67% hits; inhibition, % at 12.6 µM;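 active = mean inhibition of at least 50% after viability correction, with every replicate also passing that limit; inconclusive = mean reaches 50% but only one of two replicates passes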;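 note: firefly luciferase signal divided by Alamar Blue viability fluorescence both relative to DMSO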
PGC1a acetyl inh – PGC1a acetylation modulation, inhibitor mode; inhibition, % at 15.6 µM; U2OS PGC1a acetylation, AlphaScreen anti-acetyl-lysine; with virally co-expressed GCN5 acetyltransferase; 350,000 compounds, 0.17% hits;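 active = every replicate shows inhibition of at least 40%; inconclusive = mean inhibition at least 40% but some replicate below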;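 note: 0% = neutral control wells and 100% = positive control wells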
SIRT5 block – sirtuin-5 (human) deacylase inhibition; Q9NXA8; Purified SirT5, succinyl-peptide AMC, trypsin-coupled fluorescence; inhibition, % at 15 µM; 330,000 compounds, 1.1% hits; AID 652115; in the data active = inhibition above about 15%; inconclusive = no clear call, values can overlap the other calls
Target sequence (Q9NXA8 whole entry, looked up): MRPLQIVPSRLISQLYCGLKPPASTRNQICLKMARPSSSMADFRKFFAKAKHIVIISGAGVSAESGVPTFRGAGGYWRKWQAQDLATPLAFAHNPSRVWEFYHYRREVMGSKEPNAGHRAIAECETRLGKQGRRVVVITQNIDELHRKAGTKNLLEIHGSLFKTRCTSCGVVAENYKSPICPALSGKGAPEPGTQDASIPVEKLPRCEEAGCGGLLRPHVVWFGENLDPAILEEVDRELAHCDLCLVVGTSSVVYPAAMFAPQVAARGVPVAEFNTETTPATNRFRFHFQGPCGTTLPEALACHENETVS
rRNA inh HTS – inhibits bacterial ribosomal RNA function over humanized ribosomes; E. coli WT GFP vs humanized-ribosome RFP mutants, fluorescence, 24 h; stronger effect = lower value; DMSO median 0, no signal -100; 350,000 compounds, 1.6% hits; GFP signal change (wild-type ribosome), % (test concentration not listed);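 active = significant combined selectivity score with lowered wild-type GFP, culture density cut under 30%, mutant RFP and density less affected; inactive = any of these conditions unmet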
* marks the source's active call; other numbers are inactive results; ? = inconclusive; . = no result shown. In the library only some 3.4% were active in any assay of this set; here they are far more common.

SMILES	PAX8 inh HTS	LGR2 inh	EWS-Fli block	PGC1a acetyl inh	SIRT5 block	rRNA inh HTS
COc1ccc(CC(=O)Nc2cccc(-c3nnc(-c4ccccc4)o3)c2)cc1OC	.	102.6*	.	-18.1	.	16.6
COC(=O)C1=CN(Cc2ccc(F)cc2)C=C(C(=O)OC)C1c1cc(OC)c(OC)c(OC)c1	-8.8	10.1	6.3	.	-3.2	-24.4*
O=C(Nc1nc(-c2cccs2)cs1)c1ccco1	-211.1	-71.9	-122.7	.	0.5	-27.1
COC(=O)C1=C(C)NC(C)=C(C(=O)OC)C1C(=O)OCC(=O)N1c2ccccc2CC1C (stereo not given)	1.6	-16.7	6.5	-0.3	.	-12.3*
CCn1c2ccccc2c2cc(CNCc3ccc(OC)cc3OC)ccc21	18.3	102.1*	38.1	.	-0.2	-52.6
C[C@H]1CN([C@@H](C)CO)C(=O)c2cccc(NC(=O)NC3CCCCC3)c2O[C@H]1CN(C)S(=O)(=O)c1ccc(Cl)cc1	72.1*	13.9	24.3	19.7	6.2	-2.8
COc1cccc(C(=O)O/N=C(\N)c2ccccn2)c1	25.1	101.0*	48.2	.	-6.2	11.0
COc1cccc(-c2ccc([C@@H]3[C@@H](CO)N(C(C)=O)C34CN(C(C)=O)C4)cc2)c1	.	-18.1	0.4	-5.6	0.7	-1.6
Cc1ccc(NC(=O)c2ncn(CCCN3CCN(c4ncccn4)CC3)n2)cc1C	-4.6	10.2	-2.7	-5.6	-3.4	-4.1
C[C@@H]1CN([C@H](C)CO)C(=O)c2cc(NC(=O)NC3CCCCC3)ccc2O[C@@H](C)CCCCO[C@H]1CN(C)S(=O)(=O)c1ccc(Cl)cc1	16.6	-3.9	-6.7	1.5	15.5*	-4.2
COc1ccc(S(=O)(=O)Nc2ccc3c(c2)C(=O)N([C@@H](C)CO)C[C@@H](C)[C@@H](CN(C)Cc2ccc4c(c2)OCO4)OCCCC[C@H](C)O3)cc1	37.9	9.9	13.1	-10.3	3.8	1.4
CC1CC2C(C(O)CC3(C)C2CCC3(O)C(=O)CO)C2(C)C=CC(=O)C=C12 (stereo not given)	4.6	-17.4	-6.5	2.3	34.7*	2.7
COc1ccc(OC)c(-c2csc(NC(=O)Cc3ccc(OC)c(OC)c3)n2)c1	-3.7	4.4	-16.1	-8.8	-4.5	-10.4
Cc1noc(C)c1S(=O)(=O)N(C)C[C@@H]1OCCCC[C@H](C)Oc2ccc(NC(=O)Nc3ccc(F)cc3)cc2C(=O)N([C@H](C)CO)C[C@H]1C	20.5	10.2	13.4	-2.5	6.2	2.3
O=C(C[C@H]1C=C[C@@H](NC(=O)Nc2ccc(C(F)(F)F)cc2)[C@@H](CO)O1)NCc1ccccn1	.	4.8	-8.3	6.4	-0.7	-3.1
C[C@H]1CN([C@@H](C)CO)S(=O)(=O)c2ccc(/C=C/c3ccccc3)cc2O[C@@H]1CN(C)Cc1ccc(C(=O)O)cc1	.	9.3	-3.1	2.4	25.3*	-11.8
C[C@H](CO)N1C[C@H](C)[C@@H](CN(C)C(=O)Nc2ccccc2)OCc2cnnn2CCCC1=O	5.1	-4.0	6.4	1.0	-1.1	-4.1
O=C(C[C@H]1CC[C@H]2[C@@H](COC[C@H](O)CN2C(=O)Nc2ccc(Cl)c(Cl)c2)O1)NCc1ccc(Cl)c(Cl)c1	35.8	3.9	-1.8	5.8	3.2	-56.1
CO[C@@H]1CN(C)C(=O)c2ccc(NC(=O)c3ccno3)cc2OC[C@@H](C)NC[C@@H]1C	.	4.5	-11.8	.	1.8	2.8
COc1ccccc1-n1cnc2cc(NCc3ccccc3O)ccc21	-28.7	-22.4	-41.3	-4.7	-2.8	-17.9*
CCOC(=O)N1CCN(Cc2cc(Cl)c3cccnc3c2O)CC1	78.2*	2.0	32.0	.	11.4	-51.5
CCCc1ccc(C(=O)O/N=C(\N)c2ccccn2)cc1	105.6*	103.0*	88.0*	-0.9	-1.1	-27.5
CN(Cc1ccccc1)C(=O)c1[nH]cnc1C(=O)Nc1ccc(Br)cc1F	0.5	-16.0	5.7	.	18.0*	-23.2
CC(C)CC#Cc1cnc2c(c1)C(=O)N([C@@H](C)CO)C[C@H](C)[C@@H](CN(C)C(=O)c1cnccn1)O2	.	-1.9	-19.4	2.4	-2.8	5.3
C[C@H](CO)N1C[C@H](C)[C@@H](CN(C)C(=O)Nc2ccc(F)cc2)Oc2c(NC(=O)NC3CCCCC3)cccc2C1=O	-1.0	-20.6	-7.4	-15.9	-1.0	1.6
SMILES	PAX8 inh HTS	LGR2 inh	EWS-Fli block	PGC1a acetyl inh	SIRT5 block	rRNA inh HTS
CC(C)CC#Cc1ccc2c(c1)O[C@@H](CN(C)S(=O)(=O)c1ccc(F)cc1)[C@H](C)CN([C@@H](C)CO)S2(=O)=O	81.0*	5.2	26.6	7.9	-3.9	2.0
Cc1noc(C)c1NC(=O)Nc1ccc2c(c1)C(=O)N([C@H](C)CO)C[C@@H](C)[C@@H](CN(C)C(=O)Nc1ccc(F)cc1)O2	11.1	10.5	1.6	8.6	-4.5	5.7
N#Cc1ccccc1CN1C(=O)S/C(=C/c2cccn2-c2ccc(C(=O)O)cc2)C1=O	.	.	.	-4.3	.	.
C[C@@H](NC(=O)C[C@@H]1CC[C@@H]2[C@H](COC[C@H](O)CN2Cc2cc(F)ccc2F)O1)c1ccccc1	67.7*	-3.6	4.6	3.7	6.5	-11.8
C[C@H](NC(=O)c1ccco1)C(=O)Nc1cccc([N+](=O)[O-])c1	100.5*	8.8	-5.6	5.9	-5.0	7.1
C[C@@H]1CN([C@@H](C)CO)C(=O)c2cccc(NC(=O)Nc3ccccc3)c2O[C@@H]1CN(C)S(=O)(=O)c1ccc(Cl)cc1	17.5	-1.0	3.2	-15.5	4.7	-24.8*
Cc1ccccc1C(=O)Nc1ccc(C(=O)N/N=C/c2ccc(O)c(Br)c2)cc1	7.6	-20.0	7.0	.	5.8	-19.2*
CN(C)CCCN(Cc1ccccc1)C(=S)Nc1ccc(F)c(Cl)c1	-3.3	11.6	11.9	1.8	4.5	-45.8*
COc1ccc(/C=C/C(=O)c2cc(F)ccc2OC(=O)c2ccccc2)cc1OC	76.7*	.	.	-26.1	.	.
COc1cccc(CN(C)C(=S)Nc2ccc(C)c(C)c2)c1	-4.9	0.3	4.4	1.4	-0.5	-24.9*
O=C(Nc1cccc(Cl)c1)N1N=CCC1c1ccccc1 (stereo not given)	14.9	-11.7	-10.5	-10.8	4.5	-26.8*
COc1ccc(/C=C/C(=O)Nc2ccccc2C(=O)O)cc1OC	0.3	81.4*	40.5	.	5.4	.
C[C@@H]1CN([C@@H](C)CO)C(=O)CCCn2cc(nn2)CO[C@@H]1CN(C)C(=O)Nc1ccc(C(C)(C)C)cc1	-0.6	-7.8	-1.2	15.4	.	-0.8
S=c1[nH]nc(-c2ccncc2)n1/N=C/C=C/c1ccccc1	-51.4	-3.8	1.6	17.4	-0.9	-23.1*
Cc1cc(NC(=O)NC(=O)c2ccccc2NC(=O)CN)ccc1Oc1ncc(Br)cn1	28.6	.	27.9	.	-2.3	.
C[C@@H]1CN([C@H](C)CO)C(=O)Cc2cc(NS(=O)(=O)c3ccc(F)cc3)ccc2O[C@@H]1CN(C)Cc1ccc(C(F)(F)F)cc1	-13.4	-9.3	7.5	12.8	22.8*	-0.9
